ALR inh = inhibitors of human sulfhydryl oxidase ALR | P55789 | purified ALR, DTT oxidation, H2O2 HRP-luminol luminescence | actives 3.8% (n = 290,000) | inhibition, % (concentration not given with the values);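 active = mean replicate inhibition above about 79%, with every replicate also reaching it, limit read from the data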
Target sequence (P55789 whole entry, looked up): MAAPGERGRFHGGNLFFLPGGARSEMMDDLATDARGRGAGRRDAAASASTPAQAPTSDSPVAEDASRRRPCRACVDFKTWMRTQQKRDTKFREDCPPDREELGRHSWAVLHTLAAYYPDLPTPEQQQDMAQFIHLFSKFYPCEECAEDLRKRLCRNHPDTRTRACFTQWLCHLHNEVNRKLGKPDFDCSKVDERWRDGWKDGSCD
APOBEC3A inh = blocks human APOBEC3A ssDNA deamination | recombinant A3A, FAM/TAMRA ssDNA deamination fluorescence | inhibition, % at 20 µM | actives 0.41% (n = 330,000) | AID 493011;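 active = at least 40% inhibition at 20 µM here, with at most 30% in a related deaminase screen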;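 also: plate controls were A3A with DMSO for no effect and wells lacking A3A enzyme for full effect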
Target sequence (P31941 whole entry, looked up): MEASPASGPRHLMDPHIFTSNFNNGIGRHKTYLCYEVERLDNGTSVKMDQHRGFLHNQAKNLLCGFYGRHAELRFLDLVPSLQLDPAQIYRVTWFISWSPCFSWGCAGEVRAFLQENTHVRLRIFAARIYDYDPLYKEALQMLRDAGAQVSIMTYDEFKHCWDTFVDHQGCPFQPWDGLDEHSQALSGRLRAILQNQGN
PHOSPHO1 block = blocks human PHOSPHO1 phosphatase activity; recombinant PHOSPHO1, absorbance phosphatase assay; inhibition, % at 13.3 µM; actives 1.1% (n = 290,000); Q8TCT1; in the data active = inhibition above about 60%
Target sequence (Q8TCT1 whole entry, looked up): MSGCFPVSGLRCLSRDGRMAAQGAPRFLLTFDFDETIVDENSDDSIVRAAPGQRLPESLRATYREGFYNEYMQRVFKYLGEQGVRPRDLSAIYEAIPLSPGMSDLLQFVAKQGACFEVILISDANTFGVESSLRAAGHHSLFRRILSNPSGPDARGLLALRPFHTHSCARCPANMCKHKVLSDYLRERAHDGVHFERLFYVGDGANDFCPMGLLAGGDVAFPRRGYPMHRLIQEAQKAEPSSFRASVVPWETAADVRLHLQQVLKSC
APOBEC3G inh = APOBEC3G (human) deaminase inhibition; inhibition, % at 20 µM; recombinant A3G, ssDNA deamination FAM/TAMRA fluorescence; Q9HC16; actives 0.28% (n = 330,000);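 active = inhibition of at least 40% at 20 µM, with no more than 30% in the related APOBEC3A deaminase screen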;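 also: plate controls were DMSO wells with A3G for no effect and wells lacking A3G enzyme for full effect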
rCAG binder = r(CAG) repeat RNA binding; TO-PRO-1 dye displacement fluorescence; inhibition, % at 3 µM; actives 1.3% (n = 370,000);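 active = inhibition above the plate cutoff, the mean of all test compounds on that plate plus 3 SD, cut at about 35% in these data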;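 also: 0% = DMSO alone and 100% = 100 µM mitoxantrone as full dye displacement; higher means more dye released from RNA so lower well fluorescence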
aDG glyco up = increases alpha dystroglycan glycosylation | Pro5-aDG cells, alpha-DG glycosylation AlphaScreen (IIH6); 0% Pro5, 100% B10-LARGE cell signal | activation, % at 10 µM | actives 0.22% (n = 360,000) | AID 624168;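 active = activation of at least 8% versus controls, or a plate z-score of at least 8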;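 also: Pro5 are CHO cells carrying HIG-tagged alpha-DG that lacks glycosylation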
* = called active by the depositor; nt = no result shown. Rows were chosen to be rich in hits. Some 5.4% of all compounds tested hit in one or more screens of this group.

SMILES	ALR inh	APOBEC3A inh	PHOSPHO1 block	APOBEC3G inh	rCAG binder	aDG glyco up
O=[N+]([O-])c1ccc(/C=C/C2=NN(c3ccccc3)C(c3ccco3)C2)o1 (configuration not stated)	nt	nt	-39.3	nt	10.9	-0.3
Cc1ccc(-c2n[nH]c(=S)n2/N=C/c2ccc(C)o2)cc1	-27.4	-4.5	32.2	22.6	2.8	-0.2
O=C(O)Cc1sc(NC2CCCCC2)nc1-c1ccc(Cl)cc1	-1.1	-3.5	4.0	-11.5	6.9	0.0
C=CCn1c(CCC(O)COCCCCC)n[nH]c1=S (configuration not stated)	96.0*	-4.5	6.2	9.4	-3.6	0.0
Cc1ccc2c(c1)C1CS(=O)(=O)N(CCc3ccccc3)CN1C2 (configuration not stated)	nt	nt	nt	nt	4.7	nt
CCOc1ccc(S(=O)(=O)Nc2nc3ccccc3nc2N2CCN(C)CC2)cc1	6.0	-5.1	1.0	-8.5	15.3	0.5
CC(=O)Nc1ccc(SCC(=O)c2cc(C)n(Cc3cccs3)c2C)cc1	-11.0	-1.7	31.0	-0.2	5.6	0.0
CCCCn1c(CCC(=O)O)ccc1-c1cccs1	93.4*	-3.1	2.0	-0.1	18.1	-0.1
COC(=O)C1=C(C)N(C)C(=NCC2CC2)NC1c1cccc(F)c1 (configuration not stated)	nt	nt	nt	nt	4.0	nt
COc1ccnc(Nc2ccc(C)c(C)c2)c1C#N	-1.6	-9.5	-11.3	-8.8	1.4	0.0
CCn1c(CCn2c3ccccc3c3ccccc32)n[nH]c1=S	88.2*	-3.3	4.7	1.2	2.5	0.2
COC(=O)[C@]12C[C@H](CC(=O)N3CCN(C(=O)C4CC4)CC3)C(=O)N(CCc3ccc(OC)c(OC)c3)C1=C[C@H](COCc1ccccc1)O[C@@H]2C	nt	nt	nt	nt	-0.2	nt
COc1cc(C(=O)Nc2ccc(S(=O)(=O)N(C)c3ccccc3)cc2)cc(OC)c1OC	-5.8	4.5	-0.3	-2.0	4.2	-0.4
COc1ccc(/C=C/C(=O)c2ccc(OC)cc2OC)cc1	94.2*	-3.3	3.8	-4.6	-4.7	0.0
Cc1cc(C(=O)Nc2c(F)cc(F)cc2Br)c(C)o1	96.5*	-1.3	-13.2	-0.6	0.9	0.2
COC(=O)c1ccc(CN2C(=O)NC3(CCCc4ccccc43)C2=O)o1 (configuration not stated)	-10.5	-5.3	29.7	-10.0	-2.6	0.0
O=C(CCC(=O)N1CCN(C2c3ccccc3-c3ccccc32)CC1)Nc1nnc(C(F)(F)F)s1	nt	nt	nt	nt	6.9	nt
COc1ccc(S(=O)(=O)N2CCCCC2c2cc(C(=O)Nc3ccc(OC)cc3C)no2)cc1 (configuration not stated)	nt	nt	nt	nt	2.9	-0.2
COC(=O)[C@]12C[C@H](CC(=O)N3CCN(C(=O)C4CC4)CC3)C(=O)N(CCC3=CCCCC3)C1=C[C@H](C1CCCC1)O[C@@H]2C	nt	nt	nt	nt	5.4	nt
CN(C)c1ccc(NC(=O)CN2CCN(CC(=O)Nc3ccc(F)cc3)CC2)cc1	98.9*	1.0	-3.4	-3.7	-8.0	-0.3
O=C(N/N=C/c1ccncc1)c1ccccn1	-17.0	-0.3	36.0	-5.0	2.9	-0.2
COc1ccc(C(=O)N2CCCC(Nc3ccc(C)c(C)c3)C2)cc1 (configuration not stated)	98.4*	-10.3	32.2	-7.3	-4.6	0.6
O=C(NCCc1ccc(Cl)cc1)c1ccc(=O)[nH]c1	-3.3	-4.4	39.2	2.8	2.8	0.0
COc1ccc(N2C(=O)/C(=C3/C=CC=CN3C)SC2=S)cc1	59.9	-1.4	-16.4	-2.5	0.8	0.0
CCC(=O)n1nc(-c2ccco2)nc1N	-0.1	3.3	66.8*	-0.8	0.2	0.1
SMILES	ALR inh	APOBEC3A inh	PHOSPHO1 block	APOBEC3G inh	rCAG binder	aDG glyco up
COc1ccc(-c2nc(CS(=O)CC(=O)NCCc3ccc(C)cc3)c(C)o2)cc1OC (configuration not stated)	99.3*	-2.8	20.7	-3.8	-1.3	0.2
O=C(NO)c1ccc(OC(F)F)cc1	98.7*	2.5	43.3	0.8	3.8	-0.5
Cc1cc(=O)[nH]c(N=N/C(=N/Nc2ccccc2C)c2ccccc2)n1	-9.0	3.0	92.4*	4.8	5.5	0.2
COc1cccc(N2CCN(CC(=O)NCc3ccco3)CC2)c1	nt	nt	nt	nt	1.4	nt
COc1ccc(OC)c(Nc2c3c(nc4ccccc24)CCC3)c1	98.2*	-4.3	23.3	-5.6	-6.0	-0.2
Cc1occc1-c1nnc(SCC(=O)c2ccc(F)cc2)o1	96.6*	2.7	-17.9	-0.2	-3.4	0.1
N#CCCN1CCC(N)=NC1=NC#N	nt	nt	nt	nt	0.8	nt
COC(=O)c1[nH]c(=O)c2ccccc2c1OCc1ccccc1	nt	-2.1	-16.0	-4.7	-7.8	0.1
CCOc1ccc(S(=O)(=O)Nc2nc3ccccc3nc2Cl)cc1	87.6*	-0.5	42.2	-6.9	14.9	-0.1
C=CCn1c(C)cc(C(=O)CSc2ccc(NC(C)=O)cc2)c1C	97.6*	-0.1	5.5	0.1	-4.5	0.1
Cc1ccc(C(=O)/C=C/C(=O)O)cc1	98.1*	-1.3	4.1	2.9	1.2	1.1
CCOC(=O)Cn1cc(CN2C(C(=O)OC)CN(CCO)CCS2(=O)=O)nn1 (configuration not stated)	nt	nt	nt	nt	-0.9	nt
Cc1ccc(/C=C/C(=O)c2ccc(O)cc2)cc1	10.7	-5.1	-0.8	-2.0	4.4	0.3
CSc1ccc(S(=O)(=O)NCC(=O)OCC(=O)N(C)CC(=O)Nc2ccc(F)cc2)cc1[N+](=O)[O-]	nt	nt	nt	nt	13.2	0.2
O=C(Nc1ncccn1)c1ccc(C(F)(F)F)cc1	97.2*	0.5	-9.8	-1.4	3.0	0.0
COc1ccccc1N1CCN(/N=C(\C)c2ccc(O)cc2)CC1	98.9*	-4.7	39.5	-4.6	-6.5	0.1
C=CCN1C(=O)[C@@H](CC(=O)N2CCCCC2)[C@]2(C(=O)OCC)CCCCC/C=C/12	nt	nt	nt	nt	-0.1	nt
COc1ccc(-c2nc(SC(C)C(=O)NCC3CCCO3)n[nH]2)cc1 (configuration not stated)	-2.7	21.7	nt	-6.0	-1.8	-0.1
CCn1c(-c2c[nH]c3ccccc23)n[nH]c1=S	55.2	-5.9	78.9*	39.2	-3.0	0.1
C=CCc1c(C)nc2c(C)cccc2c1SC(=N)N	99.9*	1.8	38.6	0.9	-0.7	-0.2
COc1ccccc1NC(=S)NNC(=O)c1ccncc1	28.9	-5.0	-3.7	-3.5	3.1	0.2
CC1(C(=O)NS(=O)(=O)c2ccccc2)CCN1C(=O)Cc1ccccc1 (configuration not stated)	nt	nt	nt	nt	1.6	-0.2
O=c1cc(-c2ccc(O)cc2)oc2c(-c3c(O)cc(O)c4c(=O)cc(-c5ccc(O)cc5)oc34)c(O)cc(O)c12	nt	2.7	nt	4.2	94.4*	-0.2
Cc1c(N=C2NC(=O)/C(=C/c3ccc(O)cc3)S2)c(=O)n(-c2ccccc2)n1C	99.2*	-7.2	2.5	-7.8	6.9	-0.5
COc1cc(NC(=O)Cn2cnc3c(nc4n3CCCCC4)c2=O)cc(OC)c1OC	-2.2	2.3	75.1*	17.3	0.2	1.4
CCCCCCOc1ccc(/C(N)=N/O)cc1	98.8*	-2.3	-13.6	-2.1	-0.5	0.2

High-throughput results (PubChem)
